PD-1 reverse act = reversal of PD-1 mediated T-cell inhibition; primary human CD4 T cells, PD-L1 beads, CellTiter-Glo 96 h; activation, % (concentration not given with the values); 29,000 tested, under 10 active; AID 2316; call rule not given here;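 also: 0% = median vehicle wells and 100% = positive control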
NOMO-1 viab = STK33 inhibitor candidate reducing NOMO-1 cell viability; 7.5% of 37,000 active; NOMO-1 AML viability, CellTiter-Glo luminescence, 72 h; inhibition, % (no concentration beside the values); AID 2330; in the data active = inhibition above about 80%
Shh pathway inh = Sonic Hedgehog pathway inhibition; Shh-LIGHT2 Gli-luciferase reporter, 30 h; inhibition, % (test concentration not listed); 2.1% of 22,000 active;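 active = mean inhibition across valid replicates above about 65%, limit read from the data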;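 also: pathway switched on by Shh-conditioned medium diluted 1 in 25 in low serum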
MITF inh = inhibitors of MITF. TRPM1 promoter luciferase, luminescence, 24 h. inhibition, % (concentration not given with the values). 0.28% of 37,000 active; in the data active = inhibition above about 85%;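 also: human melanocyte line stably carrying TRPM1 promoter luciferase reporter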
Active calls of the source: *; ? = inconclusive; nt = no result shown. Shown are actives, neighbours in structure and some others; about 8.1% of the full set was active somewhere.

SMILES	PD-1 reverse act	NOMO-1 viab	Shh pathway inh	MITF inh
CN1CCCC(CC2c3ccccc3Sc3ccccc32)C1 (stereo unspecified)	nt	50	39	-6
Cn1c(SCCCN2C(=O)c3cccc4cccc(c34)C2=O)nnc1-c1ccncc1	0	13	nt	-63
COc1cc(C[C@H]2CO[C@H](c3ccc(O[C@@H]4O[C@H](CO)[C@@H](O)[C@H](O)[C@H]4O)c(OC)c3)[C@H]2CO)ccc1O	nt	nt	-10	nt
c1coc(CNc2ncnc3c2sc2nc(N4CCOCC4)c4c(c23)CCC4)c1	nt	19	nt	-8
C[C@@H]1CN([C@@H](C)CO)C(=O)c2cc(NC(=O)NC3CCCCC3)ccc2O[C@@H]1CN(C)C(=O)Nc1ccc(F)cc1	-3	12	-16	-3
N#Cc1c(NC(=O)COc2ccc3c(-c4ccccc4)cc(=O)oc3c2)sc2c1CCC2	nt	96*	nt	12
O=C(CSc1nnc(-c2ccccc2)n1C1CCCCC1)Nc1ccccc1	-2	21	nt	12
C[C@@H]1CN([C@@H](C)CO)C(=O)c2cc(NC(=O)CCCCCC(=O)Nc3ccccc3N)ccc2O[C@@H]1CN(C)Cc1ccc2c(c1)OCO2	-1	95*	nt	29
c1ccc(-c2nsc(N3CCOCC3)n2)cc1	1	-1	-186	20
Cc1cc(C)c(C#N)c(SCC(=O)c2cc3ccccc3oc2=O)n1	nt	8	nt	-47
COc1ccc(S(=O)(=O)N(C)C[C@@H]2Oc3ccc(NC(=O)CCCCCC(=O)Nc4ccccc4N)cc3CC(=O)N([C@@H](C)CO)C[C@@H]2C)cc1	-1	50	nt	-6
C[C@@H]1CN([C@@H](C)CO)C(=O)c2cc(NS(=O)(=O)c3ccc(F)cc3)ccc2O[C@H]1CN(C)Cc1ccc(-c2ccccc2)cc1	nt	107*	-6	21
CCCc1c(C(=O)OCC)c(C(=O)OCC)c2c(-c3ccccc3)nc(N3CCOCC3)nn12	-1	?	78*	25
COc1ccc(NC(=O)Nc2ccc3c(c2)C(=O)N([C@@H](C)CO)C[C@@H](C)[C@H](CN(C)Cc2ccc(Oc4ccccc4)cc2)O3)cc1	nt	-4	-14	2
COc1ccc(NC(=O)N(C)C[C@H]2Oc3c(NC(=O)Nc4ccc(C(F)(F)F)cc4)cccc3C(=O)N([C@@H](C)CO)C[C@H]2C)cc1	-2	88*	21	7
C[C@@H]1CN([C@H](C)CO)C(=O)Cc2cc(NC(=O)CCCCCC(=O)Nc3ccccc3N)ccc2O[C@H]1CN(C)Cc1ccc(-c2ccccc2)cc1	0	140*	nt	10
C[C@@H]1CN([C@H](C)CO)C(=O)Cc2cc(NC(=O)Nc3ccc(C(F)(F)F)cc3)ccc2O[C@@H]1CN(C)Cc1ccc(C(=O)Nc2ccccc2N)cc1	0	138*	nt	14
CCOC(=O)c1c(NC(=O)C2COc3ccccc3O2)sc2c1CCCC2 (stereo unspecified)	nt	6	nt	5
COc1ccc(S(=O)(=O)N(C)C[C@H]2Oc3c(NC(=O)c4cnccn4)cccc3C(=O)N([C@H](C)CO)C[C@H]2C)cc1	1	5	10	-10
COc1cc(C2c3c(cc(OC)c(O)c3OC)CC(CO)C2COC2OC(CO)C(O)C(O)C2O)cc(OC)c1O (stereo unspecified)	0	5	-2	-10
COc1ccc(S(=O)(=O)Nc2cccc3c2O[C@@H](CN(C)S(=O)(=O)c2cccs2)[C@@H](C)CN([C@H](C)CO)C3=O)cc1	1	-11	-2	1
C[C@H](CO)N1C[C@H](C)[C@H](CN(C)Cc2ccncc2)Oc2ccc(NC(=O)CCCCCC(=O)Nc3ccccc3N)cc2CC1=O	0	49	nt	-14
C[C@H](CO)N1C[C@H](C)[C@H](CN(C)Cc2ccc(Cl)c(Cl)c2)Oc2ccc(NC(=O)Nc3ccc4c(c3)OCO4)cc2C1=O	1	88*	19	28
CC(C)N(C(=O)CSc1nc2ccc(Cl)cc2[nH]1)c1ccccc1	nt	4	nt	8
C[C@H](CO)N1C[C@H](C)[C@@H](CN(C)Cc2ccc(Cl)c(Cl)c2)Oc2c(NS(=O)(=O)c3ccc(F)cc3)cccc2C1=O	nt	19	22	-21
SMILES	PD-1 reverse act	NOMO-1 viab	Shh pathway inh	MITF inh
C=CCN1CCc2c(cc(O)c(O)c2Br)[C@@H](c2ccccc2)C1	nt	109*	31	31
OC(COc1ccc(F)cc1)(c1ccc(Cl)cc1)c1ccc(Cl)cc1	-4	121*	75*	38
OC1C=CC(O)C23OC12C(O)C=CC31Oc2cccc3cccc(c23)O1 (stereo unspecified)	0	22	-19	-8
COc1cc(COc2cc(N)c(Cl)cc2C(=O)CCC2CCN(CCNS(C)(=O)=O)CC2)cc(OC)c1	-18	143*	-47	-9
C[C@H]1CN([C@@H](C)CO)C(=O)Cc2cc(NS(=O)(=O)c3ccc(Cl)cc3)ccc2O[C@H]1CN(C)Cc1ccc2c(c1)OCO2	nt	29	27	-14
C[C@H]1CN([C@@H](C)CO)C(=O)Cc2cc(NC(=O)c3ccncc3)ccc2O[C@@H]1CN(C)S(=O)(=O)c1ccccc1	0	-26	nt	-7
C[C@@H]1CCCCO[C@@H](CN(C)Cc2ccc(Cl)c(Cl)c2)[C@@H](C)CN([C@H](C)CO)C(=O)c2cc(NC(=O)Nc3ccc(C(F)(F)F)cc3)ccc2O1	-1	105*	nt	-4
C[C@H]1CN([C@@H](C)CO)C(=O)Cc2cc(NS(=O)(=O)c3ccccc3)ccc2O[C@@H]1CN(C)Cc1ccc(Cl)c(Cl)c1	nt	122*	25	21
NCCCCCCNS(=O)(=O)c1cccc2ccccc12	2	84*	31	-2
COc1ccc(NC(=O)Nc2ccc3c(c2)C(=O)N([C@@H](C)CO)C[C@H](C)[C@@H](CN(C)C(=O)Nc2c(C)noc2C)O3)cc1	1	9	-20	-1
C[C@H](CO)N1C[C@H](C)[C@@H](CN(C)S(=O)(=O)c2ccc(Cl)cc2)Oc2c(NC(=O)c3nc4ccccc4s3)cccc2C1=O	-6	117*	5	25
O=C1C(=O)N(Cc2ccc(Cl)c(Cl)c2)c2ccccc21	-14	97*	54	1
Cc1nn(CC(O)COc2ccc3c(c2)CCC3)c(C)c1Br (stereo unspecified)	-5	96*	nt	-13
N#Cc1ccc2ccn(CC(=O)NCc3ccco3)c2c1	1	8	nt	-14
C[C@@H]1CCCCO[C@@H](CN(C)Cc2ccc(C(=O)Nc3ccccc3N)cc2)[C@@H](C)CN([C@H](C)CO)C(=O)c2cc(NC(=O)C3CCCCC3)ccc2O1	2	123*	nt	-21
CCN1CCC[C@H]1CNC(=O)c1cc(S(N)(=O)=O)ccc1OC	nt	0	-38	19
O=C(CCN1CCCCC1)Nc1ccc(Cl)cc1	0	-16	-15	9
C[C@H](CO)N1C[C@H](C)[C@H](CN(C)Cc2ccc(Oc3ccccc3)cc2)Oc2ccc(NS(=O)(=O)c3ccccc3)cc2CC1=O	-1	96*	-15	2
CS(=O)c1sc(C(=O)OCc2ccccc2)c2c1C(=O)CC(C)(C)C2 (stereo unspecified)	-7	116*	nt	78
C[C@H]1CN([C@@H](C)CO)C(=O)c2cccc(NC(=O)Nc3ccc(F)cc3)c2O[C@@H]1CN(C)Cc1ccc(C(=O)O)cc1	nt	-9	-8	-8
C[C@@H]1CN([C@@H](C)CO)C(=O)c2cc(NC(=O)Nc3ccccc3)ccc2O[C@@H]1CN(C)C(=O)Nc1cccc2ccccc12	-5	67	17	-22
C[C@H](CO)N1C[C@H](C)[C@H](CN(C)S(=O)(=O)c2cccs2)Oc2ccc(NC(=O)Nc3ccc4c(c3)OCO4)cc2CC1=O	1	86*	0	24

Assay outcomes (PubChem BioAssay)
